# Screening results (PubChem BioAssay)
# Bead autofluor: flagged as autofluorescent in microsphere protease counterscreen; compound autofluorescence counterscreen, microsphere flow cytometry; active compounds read high; fluorescence intensity (concentration not given with the values); 360,000 compounds, 3.1% hits; in the data active = fluorescence intensity above about 16000; inconclusive = no clear call, values can overlap the other calls
# GDH-TPI counter: inhibits GDH-TPI coupling enzymes, artifact for Mtb FBA screen | GDH-TPI coupled enzyme counterscreen, NADH absorbance | inhibition, % at 4.8 µM | 360,000 compounds, 1.2% hits; in the data active = inhibition above about 30%
# BoNT F protease: BoNT F light chain protease inhibition. Multiplex microsphere protease cleavage assay, flow cytometry. inhibition, % at 10 µM. 360,000 compounds, 0.22% hits. AID 588497; in the data active = inhibition above about 35%, passing the limit was not always enough; inconclusive = no clear call, values can overlap the other calls
# Anthrax LF prot: anthrax lethal factor protease inhibition. 360,000 compounds, 0.12% hits. P15917. inhibition, % at 10 µM. multiplex microsphere protease cleavage assay, LF
# Target sequence (P15917 whole entry, looked up): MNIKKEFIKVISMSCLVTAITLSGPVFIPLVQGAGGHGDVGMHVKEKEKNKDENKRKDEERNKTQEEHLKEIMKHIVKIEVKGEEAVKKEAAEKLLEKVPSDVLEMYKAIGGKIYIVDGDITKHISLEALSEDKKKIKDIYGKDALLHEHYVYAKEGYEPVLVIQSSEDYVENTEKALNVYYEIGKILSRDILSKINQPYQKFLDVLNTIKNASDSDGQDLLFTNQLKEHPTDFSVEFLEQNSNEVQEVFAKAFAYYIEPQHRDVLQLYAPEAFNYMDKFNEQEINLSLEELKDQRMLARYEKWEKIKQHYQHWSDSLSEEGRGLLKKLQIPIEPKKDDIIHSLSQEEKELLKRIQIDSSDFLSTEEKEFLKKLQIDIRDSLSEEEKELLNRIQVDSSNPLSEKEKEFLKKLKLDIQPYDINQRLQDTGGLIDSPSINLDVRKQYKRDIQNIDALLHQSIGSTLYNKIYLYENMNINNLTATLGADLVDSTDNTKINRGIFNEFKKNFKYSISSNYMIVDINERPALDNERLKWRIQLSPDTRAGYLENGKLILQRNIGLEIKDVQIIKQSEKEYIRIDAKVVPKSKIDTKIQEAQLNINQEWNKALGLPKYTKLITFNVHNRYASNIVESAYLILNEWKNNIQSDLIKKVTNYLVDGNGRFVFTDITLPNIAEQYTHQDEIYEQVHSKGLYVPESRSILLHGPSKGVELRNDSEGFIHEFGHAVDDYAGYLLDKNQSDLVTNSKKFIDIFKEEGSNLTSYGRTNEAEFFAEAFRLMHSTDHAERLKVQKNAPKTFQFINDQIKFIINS
# FBA Mtb inh: inhibits M. tuberculosis FBA enzyme; inhibition, % at 1 µM; 360,000 compounds, 2.3% hits; purified M. tuberculosis FBA, fluorescence read-out; in the data active = inhibition above about 27%
# BoNT A protease: blocks Botulinum neurotoxin A light chain protease; multiplex microsphere protease substrate cleavage, flow cytometry; inhibition, % at 10 µM; 360,000 compounds, 0.17% hits
# A number is an active result; n = inactive; u = inconclusive; x = no result shown; + = active, no number. A selection: hits, their analogues and other compounds. The true share with any hit is near 6.7%. Cut-off read from the data, not from the text of the source, unless noted: active = inhibition above about 30%; inconclusive = no clear call, values can overlap the other calls; inactive = below that.
SMILES,Bead autofluor,GDH-TPI counter,BoNT F protease,Anthrax LF prot,FBA Mtb inh,BoNT A protease
COC(=O)c1ccc(-c2csc(NC(=O)c3c(C)noc3C)n2)cc1,n,n,n,n,n,n
N#CCCn1cc(C(=O)O)c(-c2ccc3ccccc3c2)n1,x,n,x,x,n,x
O=C(NC1CCCCC1)N(Cc1cc2cc3c(cc2[nH]c1=O)OCCO3)C1CCCCC1,n,34.5,n,n,n,n
OC(Cn1c2ccccc2c2ccccc21)C[n+]1cccc2ccccc21 (stereo unspecified),20032,n,n,n,n,u
N#C/C(=C(/O)COC(=O)CSc1ccc2ccccc2c1)c1nc2ccccc2[nH]1,n,37.8,n,n,n,n
Cc1cc(NC(=O)CSc2nc(=O)n(CCN(C)C)c3c2CCCC3)no1,n,n,n,n,n,n
CCCCCOc1ccc(Cl)cc1CN1CCOCC1,n,n,n,n,n,n
CSCCC(NC(=O)C1CCC(C)CC1)C(=O)O (stereo unspecified),23567,n,n,n,n,u
O=C(N[C@@H](Cc1ccccc1)C(=O)O)c1cccs1,n,n,n,n,n,n
Cc1cc(NC(=O)COC(=O)C2=COCCO2)c([N+](=O)[O-])cc1C,n,n,n,n,n,n
CCCCc1ccc2[nH]cc(CCN)c2c1,n,n,n,n,n,n
CCN1C(=O)c2ccccc2S(=O)(=O)c2ccc(C(=O)NCCOC)cc21,n,n,61.3,n,n,n
CCCN=C(N)/C(C(=O)OCC)=C(\O)c1ccc(OC)cc1,21368,n,n,n,n,n
CC(C)(C)c1ccc(/C=C(\C#N)C(=O)Nc2ccccn2)cc1,n,n,n,n,n,n
O=C(Nc1ccc2c(c1)OCO2)C1Cc2c(-c3ccc(Cl)cc3)ccnc2O1 (stereo unspecified),n,n,n,n,n,n
Cc1ccc(-c2nc3sc4c(c3c(=O)n2N)CC(C)(C)OC4)cc1,n,n,n,n,n,n
Cn1c(-c2ccccc2)c(C=O)c2ccccc21,n,n,n,n,n,n
CCOCCCn1c(=NC(=O)c2cccnc2)c(C(=O)OCC)cc2c(=O)n3ccccc3nc21,n,n,n,n,145,n
COc1ccccc1C(=O)Nc1ccc2c(c1)C(=O)NC2=O,n,n,n,n,n,n
CCc1cc(=O)oc2c3c(cc(OCC(=O)N[C@H](C(=O)O)[C@H](C)CC)c12)OC(C)(C)CC3,n,n,n,n,+,n
CCCNC(=O)c1c(C)cc(=O)oc1C,n,47,n,n,n,n
Cc1ccc(CNC(=O)Cc2ccc(-c3ccccc3)cc2)cc1,25102,n,n,n,n,n
CC(C)C(=O)Nc1cccc(C(=O)Nc2ccccc2C(=O)O)c1,20875,n,n,n,n,n
COC(=O)C1=C(C)Nc2sc(C(N)=O)c(N)c2C1c1ccncc1 (stereo unspecified),n,n,n,n,n,n
CC1(C)CC(=O)C2=C(C1)N(CC1CCCO1)C(=O)C2(NC(=O)c1cccnc1)C(F)(F)F (stereo unspecified),17055,n,n,n,n,n
SMILES,Bead autofluor,GDH-TPI counter,BoNT F protease,Anthrax LF prot,FBA Mtb inh,BoNT A protease
Cc1ccc2cccc(Oc3ncnc4scc(-c5ccccc5)c34)c2n1,n,n,n,n,n,n
CC(C)CN1C(=O)C(NC(=O)C2CC2)(C(F)(F)F)C2=C1CC(C)(C)CC2=O (stereo unspecified),n,n,n,n,n,n
COc1ccccc1-c1ccc2c(c1)C(C)(Cc1cccc(F)c1)C(=O)N2 (stereo unspecified),n,n,n,n,n,n
O=C(O)c1ccc(COc2ccc(/C=N/NC(=O)c3cccs3)cc2)cc1,n,n,n,n,n,n
COc1cccc(Nc2nc3ccccc3nc2NS(=O)(=O)c2cccs2)c1,22498,37.3,n,n,n,u
O=C(NCCCNC(=O)c1ccc(Cl)cc1Cl)c1ccco1,n,n,n,n,n,n
CC(C)Oc1cccc(C(=O)NC(=S)NCc2cccnc2)c1,n,n,n,n,n,n
O=C(O)c1c2cc(Br)ccc2nc2[nH]c(=O)[nH]c(=O)c12,n,n,n,n,n,n
Cc1ccc(N2C(=O)C3C4C=CC(C4)C3C2=O)cc1C (stereo unspecified),22226,n,n,n,n,n
Nc1nc(NCC2CCCO2)nc(Nc2ccccc2)c1[N+](=O)[O-] (stereo unspecified),n,n,n,n,n,n
Nc1c(C(=O)NCc2ccco2)c2nc3ccccc3nc2n1Cc1ccccc1,n,n,n,n,112,n
Cc1ccc(-n2c([S-])c(C(=O)Nc3ccc(OC(F)F)cc3)[n+]3ccc(C(=O)NCCO)cc23)cc1C,n,n,n,n,n,50.9
Cc1cccc(C)c1NC(=S)N/N=C/c1ccc(OCCC(C)C)cc1,20711,n,n,n,n,n
